The list is not random: actives were taken first. Their share in the collection is about 21%.
NS1 inh: blocks influenza NS1 protein function | Potency, µM (highest dose often 46.1 µM), for the others: at the highest dose activity, positive = more growth | hit rate 0.4% among 270,000 | AID 2326; calls by dose curve; also: potency is read from the fitted curve at half-maximal effect; actives are rising curves; nearly all actives have a fitted effect of over 50% in size
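OD600 was taken as the measure of yeast growth restored by compound in an NS1-expressing S. cerevisiae strain. Cells had been washed out of glucose medium and diluted 1:100 into galactose -URA medium, pH 6.0.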
Shiga inhibitor: blocks Shiga toxin action in Vero cells | Vero cells, Shiga toxin protein synthesis inhibition reporter | hit rate 9.2% among 290,000 | inhibition, % at 38.7 µM; in the data active = inhibition mostly above about 28%, no sharp cut-off; inactive = mostly below about 43%; also: 0% is about no effect
CHX counter: counter-screen hit for Shiga toxin inhibitors, cycloheximide | AID 2314 | max response, % | cell reporter, cycloheximide protein synthesis inhibition counterscreen | hit rate 12% among 300,000; in the data active = max response mostly above about 13%, no sharp cut-off; inactive = mostly below about 14%; also: read at 38.3 µM for the half of the compounds with a filed dose; 0% is about no effect
Pf growth 96h: inhibits malaria parasite growth, 96 h; hit rate 6.9% among 320,000; P. falciparum luciferase reporter growth, 96 h; Potency, µM (highest dose often 28.7 µM), for inactives: top-dose activity change, negative = inhibition, hits mostly inhibitors; also: potency is read from the fitted curve at half-maximal effect; % is scaled to controls: 0 for no effect and ±100 for the full control effect
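P. falciparum expressing integrated firefly luciferase grown in erythrocytes (2% hematocrit, 0.05% parasitemia final) with compounds for 96 hours at 37 C, 5% CO2. Growth inhibition read as loss of luminescence after adding luciferase detection reagent.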
Pf growth 48h: inhibits P. falciparum growth in the first generation, 48 h; P. falciparum luciferase growth in erythrocytes, 48 h; Potency, µM (series often up to 28.7 µM), inactives show at the highest dose activity change, negative = inhibition, usual class: inhibitors; hit rate 5.9% among 310,000; AID 504832; also: potency is read from the fitted curve at half-maximal effect; % is scaled to controls: 0 for no effect and ±100 for the full control effect
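Read-out is firefly luciferase luminescence from an integrated reporter in P. falciparum, so falling signal marks reduced parasite growth. Infected erythrocytes were at 2% hematocrit and 0.1% parasitemia (final) in Albumax-supplemented RPMI 1640.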
An asterisk follows results filed as active; i = inactive; ? = inconclusive; . = not tested or not shown; [ ] = remark or other dose. Unless noted, calls follow the shape of the dose curve; as a rule, active = well fitted inhibition curve with a large enough effect; inconclusive = small, poorly fitted or top-dose-only effect, or another doubt; inactive = no such curve, though single readings can be large or run the other way.

SMILES	NS1 inh	Shiga inhibitor	CHX counter	Pf growth 96h	Pf growth 48h
O=C(Cn1c(C(F)(F)F)nc2ccccc21)OCC(=O)c1c[nH]c2ccccc12	7%	5	1	4.1µM*	12µM*
COc1cccc(-c2nnc(SCC(=O)Nc3ccc(OC)c(OC)c3)n2N)c1	-1%	-3	-3	-27%	82%
CS(=O)(=O)c1nc(-c2cccs2)cc(C(F)(F)F)n1	-84%	-23	-7	13µM*	-10%
COc1cccc(/C=N/NC(=O)c2ccc(-c3ccccc3)cc2)c1O	12%	2	4	7.4µM*	.
COc1cccc(-c2ocnc2C(=O)Nc2ccc(N3CCOCC3)cc2N2CCOCC2)c1	11%	1	-3	?	?
Cc1cc(C)c(OCC(=O)OCC(=O)NCc2cccs2)c(C)c1	.	.	.	2%	5%
O=C(NNS(=O)(=O)c1ccc(F)c(Cl)c1)c1cccc(S(=O)(=O)N2CCOCC2)c1	2%	1	-1	33%	20%
Cc1ccc(CN(Cc2cc3cccc(C)c3[nH]c2=O)C(=S)NCCCN(C)C)cc1	3%	-20	-3	11%	?
CC(C)CNC(=O)CSc1nc(-c2cccs2)cc(C(F)(F)F)n1	15%	11	-2	8%	?
COc1ccc(NC(=O)c2ccc(-c3ccccc3C(F)(F)F)o2)cc1	-21%	18	10	-5%	21%
Cc1cccc(NC(=S)Nc2cccc(C(F)(F)F)c2)n1	10%	-4	-2	?	?
CC(C)(C#CC(=O)O)OOC(c1ccccc1)(c1ccccc1)c1ccccc1	8%	-5	-3	8.3µM*	12µM*
CCOc1cnn(-c2cc(Oc3ccc(C)cc3)ncn2)c(=O)c1Cl	-2%	-2	-3	?	.
COCc1cc(C)nc(SCC(=O)NCc2ccco2)c1C#N	5%	-10	1	9.3µM*	3%
CCCCNC(=O)C1CC(=O)N(CCc2ccccc2)C1 (stereo unspecified)	.	21	-5	-15%	10%
COC(=O)c1ccc(COc2ccc(-c3nnn(CC(N)=O)n3)cc2)cc1	.	-4	3	?	27%
CCOc1ccc(NC(=O)c2ccc(N3CC4CC(C3)c3cccc(=O)n3C4)c(NC(=O)CCN3CCOCC3)c2)cc1 (stereo unspecified)	-23%	-8	-4	3%	?
COC(=O)/C=C1/N/C(=N\c2nc(C)cc(C)n2)N(c2ccccc2)C1=O	-6%	-7	1	-18%	-10%
Cc1c(C(=O)Nc2cccc(S(=O)(=O)N3CCCC3)c2)oc2ccccc12	?	-6	2	21%	?
COc1cccc(NC(=S)N(CCc2ccc(OC)c(OC)c2)Cc2ccccn2)c1	-8%	-7	1	?	?
C=CCNC(=O)CN1CCN(C(c2ccccc2)c2ccccc2)CC1	-9%	-9	-2	13µM*	?
CC1Oc2ccccc2N(CC(=O)c2ccccc2)C1=O (stereo unspecified)	?	27	23*	?	-35%
CCOc1ccc(NC(=O)c2nnn(CC(=O)Nc3ccccc3OC)c2N)cc1	-1%	31	19*	?	45%
Cc1cccc[n+]1CC(=O)c1ccc2c(c1)OCCO2	4%	10	6	?	-25%
CN(C(=O)C1CCC(=O)N(C2CC2)C1)C1CCCCC1 (stereo unspecified)	-1%	17	4	-19%	9%
SMILES	NS1 inh	Shiga inhibitor	CHX counter	Pf growth 96h	Pf growth 48h
O=C(CSc1nc2ccccc2s1)N1N=C(c2cccs2)CC1c1ccc(F)cc1 (stereo unspecified)	10%	-8	-7	?	-20%
COc1ccc(OC)c(/C=N/NC(=O)c2ccc3nc[nH]c3c2)c1	0%	-4	-2	39%	38%
CCCOc1ccc(C(=O)CCC(=O)NNC(=O)c2ccncc2)cc1	2%	-5	-1	21%	2%
CSc1nsc(/C=C/Nc2ccc(F)cc2)c1C#N	.	38	10	6.6µM*	-23%
N#Cc1cnc(Oc2ccc(Cl)cc2)nc1N	2%	27	19*	33%	41%
COc1cccc(-c2cc(C(=O)Nc3cc(C)on3)no2)c1	-10%	19	14	7%	39%
CCOc1cc(C2Nc3ccccc3NC3=C2C(=O)CC(C)(C)C3)ccc1O (stereo unspecified)	-5%	7	14*	408%	-22%
COCCCNC(=S)N/N=C/c1ccc(OC)cc1	0%	13	10*	-56%	-53%
CCC/C(=N\NC(=O)c1ccco1)c1ccc(Cl)s1	-12%	19	22*	13µM*	-28%
CCc1ccc(OCCCC(=O)Nc2nnc(C3CCCO3)s2)cc1 (stereo unspecified)	4%	9	-3	12µM*	39%
Cc1cccc(N2CCN(c3nc4ccc(Cl)cc4n4cnnc34)CC2)c1C	-32%	-9	-2	3%	?
CCc1ccc(CNc2ccc3c(c2)ncn3C(C)(C)C)cc1	-2%	94*	40*	-27%	-15%
Cc1cc(C)c(OCC(=O)Nc2nc3ccccc3[nH]2)c(C)c1	.	13	11	-17%	-10%
CC(C)CN(CCNC(=O)c1cn(C)c2ccc(S(=O)(=O)N3CCCC3)cc2c1=O)CC(C)C	2%	24	-13	9.3µM*	-2%
C#CCn1cccc(C(=O)Nc2ccc(OC)cc2)c1=O	2%	46*	18*	60%	61%
CC1CCN(c2ccc(NC(=O)C3CCCN3S(=O)(=O)c3ccc(F)cc3)cc2)CC1 (stereo unspecified)	.	.	.	12µM*	?
CCCCCC1CCC(c2n[nH]c(=S)n2C)CC1 (stereo unspecified)	-8%	-12	-6	5.9µM*	?
O=C(Nc1ccccc1)Nc1ccccc1C(=O)NCCCN1CCOCC1	6%	-4	-1	25%	?
COc1ccccc1Oc1ccc2c(c1)C(=O)N(CC1CCCO1)C2=O (stereo unspecified)	-4%	46*	37*	19%	19%
O=C1c2ccccc2-c2onc3ccc(NCc4ccco4)c1c23	-111%	-7	13*	25%	-28%
CN(C)/C=N/c1ncc(C(=O)c2ccc(Cl)cc2)s1	-2%	58*	43*	52%	50%
O=C(NCC1CCCO1)c1ccc2nc(N3CCCCC3)sc2c1 (stereo unspecified)	-38%	88*	51*	-21%	63%
Cc1ccccc1C(=O)NC(=S)NCCc1ccccc1	-23%	26	7	-26%	18%
O=C(Nc1ccccc1N1CCOCC1)c1cccc(Oc2ccccc2)c1	7%	4	-1	?	?
CCCCN1C(=O)C2ON(c3ccccc3C)C(c3ccco3)C2C1=O (stereo unspecified)	-64%	6	-1	85%	13µM*
COc1cc(C=NCC2OCCc3ccccc32)cc(OC)c1 (stereo unspecified)	-35%	-11	-2	9.3µM*	8%

High-throughput results deposited in PubChem BioAssay by National Center for Advancing Translational Sciences (NCATS).
